The values below come from PubChem BioAssay (NCI).

Structures are written as SMILES. Values joined by “and” are separate entries in the source; they are usually repeats but may differ in a detail not shown here. Equal values may be shown once. This is part of a sample that, as a whole, favours compounds with a hit. Of some 83,000 tested, about 20% had one in any assay.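 Cells were grown in 96-well plates and exposed to the test compound at a single concentration for 48 hours; results are reported as percent growth, with values below 10 considered active.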 Values without a mark were called inactive. Active and inactive are the calls of the source.

This assay has as its system MDA-MB-468 breast. Description: NCI-60 one-dose screen, 48 h (100 = growth as untreated, 0 = no growth, -100 = all killed). The following applies: 10 µM unless noted.

Consider `CCCCn1c(C(=O)c2c[nH]c3ccccc23)n[nH]c1=S`, for which the growth is 109%. As to `O=C(c1nnc(Nc2ccccc2Br)o1)c1c[nH]c2ccccc12`, the growth is 103%. Under `CN(C)c1ccc(C2C(C#N)=C(/N=C/c3ccccc3)Oc3c2ccc2ccccc32)cc1` (stereo unspecified) stands 86.3%; under `O=[N+]([O-])c1cccc(N=Cc2ccc3c(c2)OCO3)c1`, 103%; under `COc1cc2oc(-c3cccc(C(=O)Nc4ccc(Cl)cc4)c3)cc(=O)c2c(O)c1OC`, 43.7%. For `C=C1C(=O)O[C@H]2[C@H]1CC/C(COC(=O)/C=C\C(=O)NCc1ccc(Cn3c(=O)sn(CCCCl)c3=O)cc1)=C\CC[C@@]1(C)O[C@@H]21`, the growth was 40.3%. As for `COc1cc(/C=C/C(=O)/C=C(O)/C=C/c2ccc(OC(=O)C34CC5CC(CC(C5)C3)C4)c(OC)c2)ccc1OC(=O)C12CC3CC(CC(C3)C1)C2`, the figure is 108%; as for `CC[N+](CC)(CC(=O)Nc1c(C)cccc1C)Cc1ccccc1`, 63.8%. Under `Nc1c(C(=O)Nc2cccc3ccccc23)sc2nc3c(cc12)CCCCCC3` stands 30.7%. As for `N#C/C(=C/c1ccc(O)c([N+](=O)[O-])c1)c1nc(-c2ccc([N+](=O)[O-])cc2)cs1`, the figure is 14.3%; as for `O=C1/C(=C\c2cn(CC(O)CN3CCCCC3)c3ccccc23)c2ccccc2N1c1c(Cl)cccc1Cl` (stereo unspecified), -93.3% (active); as for `COc1cc(/C=C/C(=O)c2cccnc2Nc2ccc(F)cc2)cc(OC)c1OC`, 16.3%. Consider `O=C(C(Br)C(Br)c1ccccc1)C(Br)C(Br)c1ccccc1` (stereo unspecified), for which the growth is -44.4% (active). As for `CCCCCCNC(=O)Oc1ccc(/C(=C(/C)c2ccc(Cl)cc2)c2ccc(OCCN3CCCCCC3)cc2)cc1`, the figure is 35.9%; as for `COc1ccccc1/C=C1\Oc2ccc(O)c(O)c2C1=O`, 101%; as for `Oc1ccccc1/C=N/Nc1nc(N/N=C/c2ccccc2O)nc(N2CCOCC2)n1`, 39.2%. As for `CS(=O)(=O)Nc1cc(-c2ccc3ncc(C#N)c(NCc4ccccc4F)c3c2)cnc1Cl`, the figure is -16.8% (active).

Turning to `Cc1cccc(C(=O)N(C(C)C)C(C)C)c1`, the growth is 105%. Under `O=C1c2cccc3cccc(c23)C(=O)N1Nc1nc(NC2CCCCC2)nc(N2CCOCC2)n1` stands 114%. As for `COc1cc(Nc2ncc(F)c(Nc3ccc4c(n3)N(COP(=O)(O)O)C(=O)C(C)(C)O4)n2)cc(OC)c1OC`, the growth is 6.8% (active).

In the case of `Cc1ccc(S(=O)(=O)N(CCC(=O)O)c2ccccc2)cc1`, the growth was 113%.

Regarding `COc1ccccc1/C=C1\Oc2cc(OCCN3CCC(Cc4ccccc4)CC3)ccc2C1=O`, the growth was 76.4%.

As for `CN(C)CCCOc1c2ccc(Cl)cc2nc2c1oc1ccccc12`, the growth is -39.8% (active).

Regarding `O=c1ccn2nc3ccccc3c2[nH]1`, the growth is 95.5%.

`CCOC(=O)c1c(C)nc2c(c1N)CC(=O)N2CCc1ccccc1`: the growth was 44%.

As for `CCOC(=O)c1c(Nc2ccccc2)nn2c(-c3ccc(OC)c(OC)c3)ccnc12`, the growth was 37.7%. As for `O=c1c2ccccc2c(=O)c2c1sc1c(=O)c3ccc(O)cc3c(=O)c12`, the figure is -43.6% (active). Under `O=C(C(=Cc1ccccc1)C(=O)c1ccccc1)c1ccccc1` stands 63.4% and 89.4%; under `Cc1ccccc1C1N=C2Oc3ccccc3C=C2C(=O)N1` (stereo unspecified), 21.8%. As to `CN(C)C(=S)Sc1ccc([N+](=O)[O-])cc1[N+](=O)[O-]`, the growth is -78.7% (active). With `Cc1nc(N)sc1-c1ccnc(Nc2ccc(N3CCOCC3)cc2)n1`, the growth was 34.1%. On to `CCCCCCCCCCCCCCCCCCOc1ccccc1CC(=O)NCC[N+]1(C)CCOCC1`, for which the growth was 13.7%.

Regarding `COc1cc2oc(-c3cccc(N)c3)cc(=O)c2c(OC)c1OC`, the growth was 99.9%. With `COc1cc(/C=C/C(=O)c2cc(-c3ccc(F)cc3)ccc2O)cc(OC)c1OC`, the growth was 65.6%. Under `Nc1nc(N)c2c(n1)NC(c1sc(Cl)nc1Cl)CC(c1ccccc1)=N2` (stereo unspecified) stands -2.14% (active). Under `COc1ccc(-c2nn(-c3cccc(Cl)c3)cc2-c2cc(-c3ccc(Br)cc3)nc(N)n2)cc1` stands 95%; under `Clc1cc(Cl)cc(N2N=C(c3cccc(Nc4ccncc4)c3)CC2c2ccc3c(c2)OCO3)c1` (stereo unspecified), 24.8%; under `Cc1nn(-c2ccc(Cl)cc2)c2nc3c(nc12)C(=O)C(=O)c1ccccc1-3`, 65.3%. As for `Oc1ccc(Cl)cc1-c1cc(-c2ccc(Cl)cc2)n[nH]1`, the figure is 8.55% (active).

In the case of `Cc1nc2ccccc2c(/C=C/c2ccc(F)cc2)c1C(=O)/C=C/c1ccccc1`, the growth was 17%. As for `COc1cc(/C=N/NC(=O)c2cnn3c2NC(c2ccccc2)C3)ccc1OCc1ccccc1` (stereo unspecified), the figure is 1.21% (active); as for `CCCCN(CCCC)CC(C)(C)C(O)c1ccc(OC)c2ccccc12` (stereo unspecified), 41.8%.

Take `O=C(Oc1c(Cl)c(Cl)c(Cl)c(Cl)c1Cl)C1CCCN1C(=O)OCc1ccccc1` (stereo unspecified): the growth is 11.9%. Under `CCOC(=O)c1cn2ncnc(Oc3ccc(NC(=O)NC4CC4)c(Cl)c3)c2c1C` stands 90.1%; under `O=[N+]([O-])c1cccc(-c2nc3sccn3c2-c2ccnc(NCCNS(=O)(=O)c3ccc(C(F)(F)F)cc3)n2)c1`, 28.3%. As for `CCOC(=O)C1=NN(c2ccccc2)C(=O)/C1=C\N1C(=O)/C(=C/c2cccc(O)c2)SC1=S`, the figure is 106%; as for `Cc1cc(C)c(NC(=O)c2sc3nc4c(cc3c2N)CN(Cc2ccccc2)CC4)c(C)c1`, 14%.

Consider `C=CCn1c(CN2CCN(c3cc4c(cc3F)c(=O)c(C(=O)O)cn4C3CC3)CC2)n[nH]c1=S`, for which the growth is 105%.

On to `COC(OC)C1(c2ccccc2)NC(=O)NC1=O` (stereo unspecified), for which the growth is 113%.

In the case of `COc1ccc(-n2nnc(C(=O)O)c2-c2cc(OC)c(OC)c(OC)c2)cc1`, the growth is 102%. Take `COc1ccc(/C=C(\C#N)n2nnc3cc(Cl)ccc32)cc1`: the growth is 18.5%. Under `C/C(=N\O)[C@@H]1CC[C@]2(CO)CC[C@]3(C)[C@H](CC[C@@H]4[C@@]5(C)CCCNC(C)(C)[C@@H]5CC[C@]43C)[C@@H]12` stands 74.6%; under `COc1ccc(C/C(C)=C(/c2ccc(OCCCN(C)C)cc2)c2ccc(OC(C)=O)cc2)cc1`, 63.8%.

`O=C1CSC(c2cn(-c3ccccc3)nc2-c2ccc(Cl)cc2)N1c1ccccc1` (stereo unspecified): the growth is 104%.

`COC(=O)c1ccc(C(=Nc2ccc(N(C)C(=O)CN3CCN(C)CC3)cc2)c2c(O)[nH]c3ccc(C(=O)OC)cc23)cc1`: the growth was 62.5%. As for `O=C(/C(=C/c1ccc([N+](=O)[O-])cc1)SCc1ccccc1)c1ccc(Cl)cc1`, the growth was 70.4%.

In the case of `CC1Cc2c(Cl)ncnc2N(C)c2ccc(Cl)cc21` (stereo unspecified), the growth is -35.8% (active).

Regarding `N/C(=N\C(N)=N\c1nc2ccccc2s1)c1cccc(Cl)c1`, the growth was 110%. Under `O=C(/C=C/C12c3ccccc3C(c3ccccc31)C1C(=O)NC(=O)C12)c1ccc(F)cc1` (stereo unspecified) stands -25% (active); under `N=C(N)c1ccc(-c2ccc(-c3cc(Cl)cc(Cl)c3)o2)o1`, -69.1% (active); under `N#Cc1c(-c2ccccc2)nc2c(c(-c3ccccc3)nn2-c2ccccc2)c1-c1ccc(N2CCCCC2)cc1`, 93.7%. As for `OC(CCN1CCCCC1)(c1ccccc1)c1ccccc1`, the figure is 101%.

As for `CC(=[N-])N1CCC[C@@H](Nc2c3ccccc3nc3ccccc23)C1.[Cl][Pt].[NH-]CCC[NH-]`, the growth was -10.4% (active). In the case of `COC1=CC2C=C(C3N(c4ccccc4)NC(=O)[C@@H]4CCCN34)C(=O)NC2C=C1` (stereo partly specified), the growth was 114%. Under `O=C(Cc1ccccc1)Nc1cccc(N=Cc2ccccc2O)c1` stands 104%. As for `Nc1nc(N=Nc2ccc(O)cc2)cc(=O)[nH]1`, the figure is 91.5%; as for `Cc1ccc2c(c1)C(=O)C(c1c(-c3[nH]c(=O)c4ccc(C)cc4c3O)c(O)c3ccccc3c1O)=NC2=O`, -23.1% (active); as for `COc1c(C(=O)Nc2ccc(C)c(Br)c2)ccc2ccccc12`, 87.9%.

Consider `Cc1cc(-c2cc(C)c(O)c(C)c2)cc(C)c1O`, for which the growth was 26.1%. Under `COC(=O)c1cc(-c2ccccc2)[nH]c1N/N=C/c1c(Cl)cccc1Cl` stands -7.8% (active). Under `Cc1onc(-c2ccccc2Cl)c1C(=O)N[C@@H]1C(=O)N2[C@@H]1SC(C)(C)[C@@H]2C(=O)O` stands 109%; under `Oc1ccc(/C=N/Nc2nnc(N/N=C/c3ccc(O)cc3O)c3ccccc23)c(O)c1`, -47.3% (active); under `O=C(CN1C=NC2C(N3CCOCC3)=NC=NC21)c1ccc(Br)cc1` (stereo unspecified), 99%. Under `CCC(C)N(CCNc1cc(OC)cc2cccnc12)CC(C)C` (stereo unspecified) stands -52.5% (active). With `CCN(CC)C(=S)SCCO`, the growth was 94.6%. Under `CCSc1nnc2c3cc(Br)ccc3n(C)c2n1` stands 115%. Turning to `CN1CCN(Cc2ccc(NC(=O)c3cncc(C#Cc4c(N)ncc5ccc(C#N)cc45)c3)cc2C(F)(F)F)CC1`, the growth is 96.1%. Under `Cc1ncc(C(=O)Nc2ccc(CN3CCN(C)CC3)c(C(F)(F)F)c2)cc1C#Cc1c(N)ncc2ccccc12` stands -74.8% (active); under `CCOC(=O)c1cc2c(n1Cc1cc(OC)cc(OC)c1)-c1oncc1CC2`, -14.1% (active). Under `CCCC(F)C(=O)O` (stereo unspecified) stands 108%; under `Cc1cc(=O)oc2cc(OC(=O)CN3CCN(C)CC3)ccc12`, 101%.
